ChEMBL document CHEMBL4513216, “Probing the Open Global Health Chemical Diversity Library for Multistage-Active Starting Points for Next-Generation Antimalarials” (ACS Infect Dis, 2020)
In all, about 69,000 compounds went through this assay and about 8,600 (12%) showed an effect of 50% or more. The entries come from a sample that favours strong results as a whole.

Test system: Plasmodium berghei
Assay: Screen against P. berghei liver stage (PbLuc), transformed with Luciferase, at 10uM
Format: functional, HepG2
Details: tested at 10 uM

Question: With CCC(C)c1ccc(NC(=O)C2CCN(C(=O)N(C)C)CC2)cc1 (centres undefined) as the molecule, how does the INHIBITION read?
Answer: Its INHIBITION is 76.9%.

Question: With Cc1ccc(CN(Cc2[nH]cnc2C)C2CC(C)(C)NC(C)(C)C2)o1 as the molecule, how does the INHIBITION read?
Answer: The INHIBITION was 38.2%.

Question: CN(Cc1cccc(F)c1)C(=O)c1cc2c([nH]c1=O)CCCC2=O was tested. Which INHIBITION did it give?
Answer: Its INHIBITION is 8.535%.

Question: CC(C)C[C@H](NC(=O)Cc1csc(-c2cccc(Cl)c2)n1)C(=O)O was tested. Which INHIBITION did it give?
Answer: The INHIBITION was 40.8%.

Question: For CC1Oc2ccc(S(=O)(=O)NCCCn3ccnc3)cc2NC1=O (centres undefined), which INHIBITION is on record?
Answer: Its INHIBITION is 56.5%.

Question: How did the INHIBITION turn out when N#Cc1ccc(F)c(CNc2ccc(F)cc2OCCO)c1 was run?
Answer: Its INHIBITION is 10.9%.

Question: Which INHIBITION does the source give for O=C(CCc1ccccc1F)N1CCCC(OCc2cccnc2)C1 (centres undefined) here?
Answer: The INHIBITION was 48.8%.

Question: With Cc1ccc(C(=O)NC2CCN(C(=O)NCc3ccccn3)CC2)o1 as the molecule, how does the INHIBITION read?
Answer: Its INHIBITION is -4.16%.

Question: With CC(Cn1cccn1)NC(=O)CCC(=O)c1cccs1 (centres undefined) as the molecule, how does the INHIBITION read?
Answer: Its INHIBITION is -13.5%.

Question: How did the INHIBITION turn out when CO[C@H]1CO[C@@]2(CCCN(C(=O)N3CCCC3)C2)C1 was run?
Answer: Its INHIBITION is 45.7%.

Question: c1cc(COC[C@@H]2CCC[C@@]23CNCCO3)ccn1 was tested. Which INHIBITION did it give?
Answer: Its INHIBITION is 68.2%.

Question: How did the INHIBITION turn out when Cn1nnnc1SCC(=O)N1CCN(C(=O)C2CC2c2cccs2)CC1 (centres undefined) was run?
Answer: The INHIBITION was -40.4%.

Question: Which INHIBITION does the source give for CC(C)CN1C[C@@H]2CN(C(=O)[C@H]3CCCO3)C[C@@H]2C1=O here?
Answer: Its INHIBITION is 17.4%.

Question: Which INHIBITION does the source give for CCC1=N[C@@]2(CC[C@@H]3CN(Cc4ccccc4C)C[C@@H]32)C(=O)N1C here?
Answer: Its INHIBITION is 46.6%.

Question: How did the INHIBITION turn out when Cc1nc(CN2CCCN(C(=O)c3c(C)oc(C)c3C)CC2)cs1 was run?
Answer: Its INHIBITION is -4.16%.

Question: Cc1cnn(CC2CCCN2CC(=O)N(C)Cc2ccsc2)c1 (centres undefined) was tested. Which INHIBITION did it give?
Answer: Its INHIBITION is 34.5%.

Question: With N#CCCNC(=O)CN1CC(n2cccn2)C1 as the molecule, how does the INHIBITION read?
Answer: Its INHIBITION is 53%.

Question: CC(C)c1nn(C)c(N(C)C)c1CNC(C)c1ccc2c(c1)OCO2 (centres undefined) was tested. Which INHIBITION did it give?
Answer: The INHIBITION was 22.3%.

Question: With Cn1c(=O)c2cc(C(=O)NCCOCC(F)(F)F)ccc2n(C)c1=O as the molecule, how does the INHIBITION read?
Answer: The INHIBITION was 27.8%.

Question: How did the INHIBITION turn out when OCc1c(Cl)ncn1-c1ccccc1 was run?
Answer: Its INHIBITION is 46.4%.

Question: O=C(CNC(=O)c1cnccn1)Nc1ncc[nH]1 was tested. Which INHIBITION did it give?
Answer: The INHIBITION was 71.2%.

Question: CSCCC(NC(=O)c1ccc2ccccc2n1)C(=O)O (centres undefined) was tested. Which INHIBITION did it give?
Answer: The INHIBITION was 42.6%.

Question: CN(C)C(=O)N1CC(C(=O)NCC2CC2)C2(CCOCC2)C1 (centres undefined) was tested. Which INHIBITION did it give?
Answer: Its INHIBITION is 36.7%.

Question: Which INHIBITION does the source give for CC(=O)N(C)c1nc(CN2CCCC2Cn2nc(C)cc2C)cs1 (centres undefined) here?
Answer: The INHIBITION was -14.7%.

Question: With O=C(NCC1CC1)[C@H]1C[C@H]2CN(C(=O)NCc3ccccc3)C[C@@H]1O2 as the molecule, how does the INHIBITION read?
Answer: Its INHIBITION is 13.6%.

Question: With O=C(CN1CCCC1COc1ccccc1)NCc1ccccn1 (centres undefined) as the molecule, how does the INHIBITION read?
Answer: The INHIBITION was 38.2%.

Question: With Cc1cc(C(=O)Nc2ccc(OCCN3CCN(C)CC3)cc2)[nH]n1 as the molecule, how does the INHIBITION read?
Answer: The INHIBITION was -49.9%.

Question: How did the INHIBITION turn out when Cc1cccc(CN2CCN(Cc3ccccc3)CC(O)C2)n1 (centres undefined) was run?
Answer: Its INHIBITION is 16.8%.

Question: Which INHIBITION does the source give for Cn1cc(S(=O)(=O)N(Cc2ccc(F)cc2F)C2CC2)cc1C(N)=O here?
Answer: Its INHIBITION is 40.9%.

Question: For Cc1ccc(O[C@@H]2C[C@H]3CN(c4ncc(F)cn4)CCN3C2)cc1, which INHIBITION is on record?
Answer: Its INHIBITION is 79.2%.

Question: Which INHIBITION does the source give for CCCC(=O)N1CCC(c2nc(O)c3c(n2)CCN(C2CCCC2)C3)C1 (centres undefined) here?
Answer: The INHIBITION was 17.1%.

Question: Which INHIBITION does the source give for CN(CCC(=O)N1CCc2sccc2C1)Cc1cc(Br)cs1 here?
Answer: The INHIBITION was 19.2%.

Question: Which INHIBITION does the source give for Cc1nn(-c2ncnc3[nH]cnc23)c2c1C(CC(C)C)CC(=O)N2 (centres undefined) here?
Answer: Its INHIBITION is -4.35%.

Question: For CC(C)NC(=O)C1CN(C(=O)Cc2cccc(F)c2)CC12CCOCC2 (centres undefined), which INHIBITION is on record?
Answer: The INHIBITION was 10%.

Question: With CN(C)C(=O)N[C@@H]1CN(S(C)(=O)=O)[C@@H]2CCCO[C@@H]21 as the molecule, how does the INHIBITION read?
Answer: The INHIBITION was 60%.

Question: Which INHIBITION does the source give for CC(C)[C@H](Nc1nc(C2CCCC2)nc2c1cnn2C)C(N)=O here?
Answer: The INHIBITION was 28.5%.

Question: For CCc1noc(CN(C)Cc2cc(Br)ccc2OC)n1, which INHIBITION is on record?
Answer: The INHIBITION was 30.9%.

Question: O=C(NCc1ccco1)[C@H]1C[C@@H]2CCN(c3nncs3)C[C@H]2O1 was tested. Which INHIBITION did it give?
Answer: The INHIBITION was 13.5%.

Question: How did the INHIBITION turn out when Cc1ncoc1C(=O)N1C[C@H]2CCC[C@@]2(COCC2CCOCC2)C1 was run?
Answer: The INHIBITION was 44.4%.

Question: How did the INHIBITION turn out when Cc1sc2nc(CCN)nc(N3CCN(S(C)(=O)=O)CC3)c2c1C was run?
Answer: The INHIBITION was 67.5%.

Question: Which INHIBITION does the source give for c1ccc(OCc2n[nH]c3c2CN(Cc2cccs2)C3)nc1 here?
Answer: Its INHIBITION is -0.804%.

Question: For Nc1ncc(-c2ccc(C(F)(F)F)cc2)c(C2CCCNC2)n1 (centres undefined), which INHIBITION is on record?
Answer: Its INHIBITION is 70.1%.

Question: Which INHIBITION does the source give for Cc1ccc(C(NC(=O)CN2CCc3cncnc3C2)C2CC2)cc1 (centres undefined) here?
Answer: The INHIBITION was 34.2%.

Question: CS(=O)(=O)NCCNCc1ccc(Br)s1 was tested. Which INHIBITION did it give?
Answer: The INHIBITION was -40.7%.

Question: With O=C(CCN1CCCCC1c1cc2ccccc2[nH]1)N1CCOCC1 (centres undefined) as the molecule, how does the INHIBITION read?
Answer: Its INHIBITION is 55.8%.

Question: Which INHIBITION does the source give for Cc1nc(CN2CCCC2Cn2ccnc2C(C)C)nc2ccccc12 (centres undefined) here?
Answer: Its INHIBITION is 30.4%.

Question: With COc1cc(C)sc1C(=O)N1CCC(Nc2cccnc2)CC1 as the molecule, how does the INHIBITION read?
Answer: The INHIBITION was 18.5%.

Question: For O=C1CCCN1CCCC(=O)N1CCC2(CC1)[C@H](O)C[C@@H]2O, which INHIBITION is on record?
Answer: Its INHIBITION is 9.56%.

Question: Cc1cc(C)n(CC2CCCN2C(=O)c2ccc3nncn3c2)n1 (centres undefined) was tested. Which INHIBITION did it give?
Answer: Its INHIBITION is -54.6%.

Question: For CCCN1CCC(CC(=O)N2CC(C)(C)[C@@](C)(O)C2)CC1, which INHIBITION is on record?
Answer: Its INHIBITION is 57.2%.

Question: How did the INHIBITION turn out when O=S(=O)(NCC1COc2ccccc2C1)N1CCCCC1 (centres undefined) was run?
Answer: The INHIBITION was -7.71%.

Question: How did the INHIBITION turn out when CCOCCCC(=O)NCC(c1ccccc1)N1CCc2sccc2C1 (centres undefined) was run?
Answer: Its INHIBITION is 27.6%.

Question: CCc1nc(C2CCCN2CCS(=O)(=O)c2ccccc2)no1 (centres undefined) was tested. Which INHIBITION did it give?
Answer: The INHIBITION was 22.007%.

Question: O=C(O)c1cc(C=Cc2cccc3ccccc23)ncn1 was tested. Which INHIBITION did it give?
Answer: Its INHIBITION is 8.05%.
